Structures are written as SMILES. Inconclusive results are not listed. Entries that show only a call come without a potency. Calls of active or inactive are those of the source. Calls follow the shape of the full dose curve.

The nature of this test: Cytotoxicity counterscreen for inhibitors of SARS-CoV-2 cell entry (AID 1645845). Also: nearly all actives have a fitted effect of over 50% in size. Conditions: cell viability (SARS-CoV-2 entry assay cells); series mostly up to 57.1 µM. The method in brief:
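48 h compound treatment (after 1 h preincubation), HEK293-ACE2 cells, 37 C/5% CO2; ATP luminescence endpoint; normalized to cell wells and media blanks.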
On the technique in general: A counterscreen serves to expose hits that act by an unwanted route or on another target.
For `CN[C@@H]1[C@H](O)[C@H](NC)[C@H]2O[C@@]3(O)C(=O)C[C@@H](C)O[C@H]3O[C@@H]2[C@H]1O`, the Potency entry is “inactive”.

`CCN[C@H]1CN(CCCOC)S(=O)(=O)c2sc(S(N)(=O)=O)cc21`: the Potency result was “inactive”. Same read-out and setting: as for `CN1C(C(=O)Nc2ccccn2)=C(O)c2ccccc2S1(=O)=O`, the entry is “inactive”.

As for `CCN(Cc1ccncc1)C(=O)C(CO)c1ccccc1` (centres undefined), the Potency entry was “inactive”. Still for that read-out and setting: with `COc1cccc(OC)c1C(=O)N[C@@H]1C(=O)N2[C@@H]1SC(C)(C)[C@@H]2C(=O)O` the entry was “inactive”; with `Nc1cc(C(Cl)=C(Cl)Cl)c(S(N)(=O)=O)cc1S(N)(=O)=O`, “inactive”; with `Cc1c(N(C)CS(=O)(=O)O)c(=O)n(-c2ccccc2)n1C`, “inactive”. As for `C[C@H](NC(CCc1ccccc1)C(=O)O)C(=O)N1CCC[C@H]1C(=O)O` (some centres undefined), the Potency entry is “inactive”. On to `O=C1c2c(O)cccc2Cc2cccc(O)c21`, for which the Potency entry is “inactive”. For the compound `Nc1nc(/C(=C/CC(=O)O)C(=O)N[C@@H]2C(=O)N3C(C(=O)O)=CCS[C@H]23)cs1`, the Potency result was “inactive”. Same read-out and setting: with `Cc1cnc(NC(=O)C2=C(O)c3ccccc3S(=O)(=O)N2C)s1` the entry was “inactive”; with `CN1CCC[C@@H]1c1cccnc1`, “inactive”. As to `Cc1ccc(C(C)C)c(O)c1`, the Potency result is “inactive”. On the same count and under the same terms, with `O=C(C1CCCCC1)N1CC(=O)N2CCCc3ccccc3C2C1` (centres undefined) the entry was “inactive”. Still for that read-out and setting: as for `CCN(CC)CCNC(=O)c1cc(S(C)(=O)=O)ccc1OC`, the entry is “inactive”. As for `NCCCNCCSP(=O)(O)O`, the activity change, negative = cytotoxicity was -16.9% [at 11.3 µM] (inactive). Consider `NC(N)=NS(=O)(=O)c1ccc(N)cc1`, for which the Potency entry is “inactive”. As to `CS(=O)(=O)c1ccc([C@@H](O)[C@@H](CO)NC(=O)C(Cl)Cl)cc1`, the Potency entry is “inactive”.

On to `CC1(C)O[C@H]2CC(=O)OC[C@]23[C@H]2CC[C@@]4(C)[C@H](c5ccoc5)OC(=O)[C@H]5O[C@]54[C@]2(C)C(=O)C[C@@H]13`, for which the Potency entry is “inactive”. As for `O=C(O)c1cc(O)c(O)c(O)c1`, the Potency result was “inactive”. Still for that read-out and setting: with `CCCCCN(CCCOC)C(=O)C(CCC(=O)O)NC(=O)c1ccc(Cl)c(Cl)c1` (centres undefined) the entry was “inactive”; with `NC(=O)c1ncn([C@@H]2O[C@H](CO)[C@@H](O)[C@H]2O)c1O`, “inactive”; with `Nc1nc(-c2ccccc2)c(Br)c(=O)[nH]1`, “inactive”. On the same count and under the same terms, with `O=c1[nH]cnc2[nH]ncc12` the entry was “inactive”; with `O=C(Oc1ccccc1C(=O)O)c1ccccc1O`, “inactive”; with `CN1C[C@@H]2C[C@H]1CN2c1cc2c(cc1F)c(=O)c(C(=O)O)cn2C1CC1`, “inactive”.

As for `COCCOC(=O)C1=C(C)NC(C)=C(C(=O)OC(C)C)C1c1cccc([N+](=O)[O-])c1` (centres undefined), the Potency entry was “inactive”. Consider `C=C1[C@H](CO)[C@@H](O)C[C@@H]1n1cnc2c(=O)[nH]c(N)nc21`, for which the Potency entry is “inactive”. The same measure, in the same setting: as for `Cc1cccc(C)c1OCC(=O)N[C@@H](Cc1ccccc1)[C@@H](O)C[C@H](Cc1ccccc1)NC(=O)[C@H](C(C)C)N1CCCNC1=O`, the entry is “inactive”. The same measure, in the same setting: with `CC(=O)Nc1c(I)c(NC(C)=O)c(I)c(C(=O)O)c1I` the entry was “inactive”. For `CC(C)(S)[C@@H](N)C(=O)O`, the outcome was “inactive [at 5.25 µM]”. On to `CCC1=C(C)CN(C(=O)NCCc2ccc(S(=O)(=O)NC(=O)NC3CCC(C)CC3)cc2)C1=O` (centres undefined), for which the Potency result was “inactive”. Still for that read-out and setting: as for `N#Cc1ccc2c(c1)N(CCCN1CCC(O)CC1)c1ccccc1S2`, the entry is “inactive”. The same measure, in the same setting: with `O=C(CO)[C@@H](O)[C@H](O)[C@@H](O)CO` the entry was “inactive”; with `CCOc1ccc(NC(=O)CC(C)O)cc1` (centres undefined), “inactive”. Same read-out and setting: as for `OCc1ccc(Cl)cc1Cl`, the entry is “inactive”; as for `O=C(OCc1ccccc1)c1ccccc1`, “inactive”. For `COc1cc(C)c(Cc2cnc(N)nc2N)cc1OC`, the Potency result is “inactive”. Still for that read-out and setting: as for `Clc1ccc2nsnc2c1NC1=NCCN1`, the entry is “inactive”.

These data come from PubChem BioAssay (NCATS).
